From PubChem BioAssay
This excerpt belongs to a sample that is enriched for hits.
DUX4 txn inh = blocks DUX4-driven transcriptional activation; AID 1224904; activity change, negative = inhibition, % (concentration not given with the values); 37,000 compounds, 0.8% hits; 293T-iDUX4 ZSCAN4-Gaussia luciferase reporter, 24 h; hits give low values;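 active = mean inhibition of at least 10% in the main channel, exceeding the control channel by a set limit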
Of the large screens only hits and unclear results are named; the others gave an inactive call.

Cc1ccccc1-c1ccc([C@H]2[C@@H](CO)N3C(=O)CN(C(=O)c4cccnc4)C[C@H]23)cc1	none
Cc1ccc(S(=O)(=O)N2[C@@H]3CNC[C@H]2C3c2ccc(-c3ccc(C#N)cc3)cc2)cc1 (stereo partly specified)	none
O=C(c1ccccc1F)N1CC[C@@H]2[C@H](CO)Nc3ccc(C#Cc4ccc(F)cc4)cc3[C@@H]21	DUX4 txn inh -33
COc1ccc2c3c(n(C)c2c1)[C@@H](CO)N(C(=O)Nc1ccc(F)cc1)CC31CCN(C(=O)CC2CC2)CC1	none
O=C(c1ccccc1)N1CC[C@@H]2[C@H]1c1cc(C#Cc3cccc(F)c3)ccc1N[C@@H]2CO	none
C[C@@H](O)C#Cc1ccc([C@H]2[C@@H](CO)N3CCCCN(C(=O)c4ccc5c(c4)OCO5)C[C@@H]23)cc1	none
C[C@H](CO)N1C[C@H](C)[C@@H](CN(C)Cc2cccc(C(F)(F)F)c2)OCc2ccccc2-c2ccccc2C1=O	DUX4 txn inh -42
Cc1cccc(-c2ccc([C@H]3[C@H]4CN(C(=O)c5cnccn5)CC(=O)N4[C@H]3CO)cc2)c1	none
CC(=O)N1CC2(C1)[C@H](c1ccccc1)[C@H](CO)N2S(=O)(=O)c1ccccc1	none
CC(=O)N1[C@H](CO)[C@H](c2ccccc2)C12CN(C(=O)Cc1ccccc1)C2	none
C[C@H](CO)N1C[C@H](C)[C@@H](CN(C)Cc2ccc3c(c2)OCO3)OCc2ccccc2-c2ccccc2C1=O	none
O=S(=O)(c1ccccc1F)N1[C@@H]2CNC[C@H]1C2c1ccc(-c2ccncc2)cc1 (stereo partly specified)	none
O=C(Cc1ccccc1)N1CC(=O)N2[C@H](CO)[C@@H](c3ccc(C#CCc4ccccc4)cc3)[C@@H]2C1	DUX4 txn inh -33
COc1cccc(-c2ccc(C3[C@@H]4CN(C(=O)C5CCOCC5)C[C@H]3N4)cc2)c1 (stereo partly specified)	none
COc1ccc2c3c(n(C)c2c1)[C@@H](CO)N(C(=O)c1ccccc1)CC31CN(C(C)=O)C1	none
C[C@H]1CN([C@@H](C)CO)C(=O)c2ccccc2-c2ccccc2CO[C@@H]1CN(C)Cc1cccc(F)c1	none
COc1ccc2c3c(n(C)c2c1)[C@H](CO)N(C)CC31CN(C(=O)c2cccnc2)C1	none
C[C@@H](NC(=O)[C@@H]1[C@@H](CO)[C@@H]2Cn3c(cccc3=O)[C@@H]2N1CC1CC1)c1ccccc1	none
O=S(=O)(c1ccccc1F)N1[C@@H]2CNC[C@H]1C2c1ccc(-c2cccc(F)c2)cc1 (stereo partly specified)	none
C[C@@H]1CN([C@H](C)CO)C(=O)c2c(c3ccccc3n2C)-c2ccccc2CO[C@@H]1CN(C)Cc1cccc(C(F)(F)F)c1	none
CCCNC(=O)N1CC2(CN(C(=O)c3cccnc3)C2)c2c([nH]c3cc(OC)ccc23)[C@@H]1CO	none
CN1c2ccc(Br)cc2[C@H]2[C@H](CCN2C(=O)c2cccc(F)c2)[C@H]1CO	none
CC(=O)N1[C@H](CO)[C@@H](c2ccccc2)C12CN(C(=O)Nc1ccccc1F)C2	none
CN1c2ccc(-c3cccc(F)c3)cc2[C@H]2[C@H](CCN2C(=O)c2ccccc2F)[C@H]1CO	DUX4 txn inh -45
OC[C@H]1[C@H](c2ccc(C#Cc3ccccc3F)cc2)[C@@H]2CN(CC3CCOCC3)CCCCN12	DUX4 txn inh -13
Cc1cccc(-c2ccc([C@@H]3[C@@H](CO)N4C(=O)CN(C(=O)c5cnccn5)C[C@@H]34)cc2)c1	none
COc1ccccc1C#Cc1ccc2c(c1)[C@@H]1[C@@H](CCN1C(=O)c1ccncc1)[C@@H](CO)N2	none
CCC(=O)N1CC(=O)N2[C@H](CO)[C@@H](c3ccc(C#CC(C)C)cc3)[C@H]2C1	none
CC(C)NC(=O)N1CC[C@H]2[C@@H]1c1cc(C#Cc3cccnc3)ccc1N(C)[C@H]2CO	none
O=C(C[C@H]1CC[C@@H]2[C@H](COC[C@@H](O)CN2S(=O)(=O)c2ccccc2Cl)O1)NCc1ccccc1Cl	none
O=S(=O)(Cc1ccccc1)N1CCCCN2[C@H](CO)[C@@H](c3ccc(-c4ccc(F)cc4)cc3)[C@@H]2C1	DUX4 txn inh -31.6
CC(C)[C@H]1CC=CC[C@H](C)Oc2ccccc2C(=O)N(C)[C@@H](C)C(=O)N1 (mixture of isomers)	none
CCCC#Cc1cnc2c(c1)C(=O)N([C@H](C)CO)C[C@H](C)[C@H](CN(C)Cc1ccc3c(c1)OCO3)O2	none
CC(=O)N1[C@H](CO)[C@@H](c2ccccc2)C12CN(C(=O)CN1CCOCC1)C2	none
C[C@H](CO)N1C[C@H](C)[C@@H](CN(C)Cc2cccc(C(F)(F)F)c2)OCc2ccccc2-c2c(n(C)c3ccccc23)C1=O	DUX4 txn inh -54.1
COc1ccc(CNC(=O)N(C)C[C@H]2OCc3ccccc3-c3ccccc3C(=O)N([C@@H](C)CO)C[C@@H]2C)cc1	none
C[C@@H]1CN([C@@H](C)CO)C(=O)c2ccccc2-c2ccccc2CO[C@@H]1CN(C)Cc1ccc(-c2ccccc2)cc1	DUX4 txn inh -29
COc1cccc(S(=O)(=O)N2CCCCN3[C@H](CO)[C@H](c4ccc(C#CC5CC5)cc4)[C@@H]3C2)c1	none
